According to PubChem BioAssay AID1508600 (Functional Genomics Laboratory (NCATS/FGL), 2020):
Screen size: about 53,000 sequences; about 3,700 (7%) were called active.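 Rule for the calls: active = gene knockdowns whose robust z-score for IL-1 alpha signal is at least 2 or at most -2, so actives lie on both sides; inactive = the rest.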 Many of the other results were omitted from the sample, so actives are more common in it than they were.

Experiment: Components of the Cytosolic LPS Sensing Pathway: Gene Identification via Genome-wide siRNA Screen;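 note: robust z of the log signal after scaling to non-targeting control siRNA wells of the plate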
Details: RAW264.7 macrophages, IL-1a HTRF, actives lie on both sides, screened at 100 nM (by protocol), cells primed 5 h with Pam3CSK4 first
Outline: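 Supernatant IL-1a by HTRF from RAW264.7 cells primed with Pam3CSK4 (5 hours) and transfected with LipidA (24 hour) after 48h siRNA knockdown at 100 nM; cell viability checked with CellTiter-Glo.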
In the case of GCCGGAUGAAGGACUUUACTT against Dcc, the z-score is reported as -1.98 (inactive).
With GGAACAGUUACUUGAGAGUTT against Zfp786 the z-score was 0.759 (inactive).
With GGAACAGGACAAUGACAGUTT against Gzme the z-score was 1.43 (inactive).
For GGAUCACAUGAAAGGAUUATT against Dclre1c, the z-score was -0.242 (inactive).
For GCGUGGCUGUCAUGUAUUUTT against Olfr231, the z-score was 0.247 (inactive).
In the case of GCUAGAUCUUUCAUCCAACTT against Lrtm1, the z-score is reported as 1.2 (inactive).
For GCAUGUGGAGAAGAUGAGGTT against Tas2r143, the z-score was 0.793 (inactive).
For GCUUGCUGACCUGAAGUGATT against Krt17, the z-score was 0.262 (inactive).
With GGACUUAGUACCUGAUAACTT against Rtraf the z-score was 0.838 (inactive).
For GGUUACAUGGAUUGAAGCUTT against Scrn3, the z-score was 0.183 (inactive).
For GGAUGAAAGUCCAACCACATT against Tulp2, the z-score was -0.17 (inactive).
For GGGCGAAGAUACAAGUGACTT against Tnp2, the z-score was -1.76 (inactive).
For GUUUCUCCAUGGAGUCAUUTT against Psmb5, the z-score was -0.742 (inactive).
In the case of GGCUGUUCGUGCAAGCCUATT against Bahcc1, the z-score is reported as 0.544 (inactive).
In the case of GGAUUAAACCUUUUAACCGTT against Emilin3, the z-score is reported as -0.251 (inactive).
In the case of GGUCAAGUCAGCAUUCCUGTT against Hspbp1, the z-score is reported as -1.78 (inactive).
For GCUCAUAAUUACAUCACCATT against H3c15, the z-score was -1.22 (inactive).
In the case of GGUAAAUGACAACUUUCUUTT against Slco6b1, the z-score is reported as 2.92 (active).
For GGGCAACACAGGACAUCUATT against Amot, the z-score was -0.35 (inactive).
With CGCAAAGUGGACAAACGUATT against Kcne3 the z-score was 0.0218 (inactive).
In the case of GGUGCAUGGAAAAAAAUUATT against Neil2, the z-score is reported as -0.691 (inactive).
With GGAGAAAGGAUUGUGUUUGTT against Clec10a the z-score was 2.2 (active).
With GUACGUCAAGAGCCUGCGUTT against Fam110a the z-score was -2.65 (active).
With “CCUACCUUCAUUCGCUUCGTT against Cpz” the z-score was 2.61 (active).
In the case of GCAGAACACCGCUGGAAGUTT against Pard3, the z-score is reported as 3.14 (active).
In the case of CCCUCAUGUUUCAUUUGUGTT against Glrx3, the z-score is reported as -0.454 (inactive).
For GGUACAAUACAUUCAAACATT against Serpinb6c, the z-score was -0.82 (inactive).
With GGCAUGUCCAAGGAAUACUTT against Snrpg the z-score was -1.4 (inactive).
With GGAGAAGGUCGAAAAGCCUTT against Rybp the z-score was -2.01 (active).
In the case of “CCUUGAUGCUCGUAGGAAGTT against Efr3a”, the z-score is reported as -1.11 (inactive).
In the case of GGACACAGAUAGAAAUACUTT against Glo1, the z-score is reported as 2.73 (active).
With GCCCUUUGACAAUUUGUUUTT against Stra6l the z-score was -0.661 (inactive).
For CGGGAUCUUAGAAGAGCAATT against Ptpre, the z-score was 2.6 (active).
With GGACAAGCUGAAGACGCACTT against Zfp64 the z-score was 3.03 (active).
With GGCACUUUUGAUUUCAGAUTT against Nrd1 the z-score was 3.52 (active).
With GGAAGACUUUGAAUACCACTT against Slc4a2 the z-score was 0.457 (inactive).
In the case of CGCAUAUCUAGAAUGGUUATT against 2810021J22Rik, the z-score is reported as 1.74 (inactive).
In the case of GGUUCUCUGAUACCCACUCTT against Mgat4e, the z-score is reported as 0.44 (inactive).
For ACAAGAUUGGGAUCAUCUATT against Rpl23a, the z-score was 0.521 (inactive).
For “GGAAGAAGACACAAAAAAUTT against Rcan3”, the z-score was 3.53 (active).
With UGGCAAGAUUGAAACCAUATT against Hnrnpa3 the z-score was -1.61 (inactive).
For GAUCCUCACGAAAUAGGUATT against Olfr1372-ps1, the z-score was 0.737 (inactive).
For GGGAACAGAAGUUGUGAGATT against Gulp1, the z-score was 1.5 (inactive).
For GGAGUUGACCACACUGCUUTT against Smtn, the z-score was -1.09 (inactive).
In the case of GGUUAAUUCCAACAAAGCATT against Orc4, the z-score is reported as -0.529 (inactive).
In the case of GGUAUACUAACUUUUAAGGTT against Fmo1, the z-score is reported as -0.228 (inactive).
With GGCCCUUGUUUAAAGCCAUTT against Asns the z-score was 0.0954 (inactive).
For GGAUGCAUGAGAAAUGUUATT against Tbc1d14, the z-score was -0.0572 (inactive).
In the case of GAGCUUCUGGCUGAGAUAATT against Espn, the z-score is reported as -0.388 (inactive).
In the case of CGUAGACUCCAAGCUCAAUTT against Ddx54, the z-score is reported as -1.31 (inactive).
With GGGCAAACCCAAGACCUUATT against Sgms2 the z-score was -0.0749 (inactive).
For GCAAUGAACUAUGAAGGCATT against Npm1, the z-score was -0.32 (inactive).
In the case of GGUCAUGAAAAUUAAAGCATT against 1110059G10Rik, the z-score is reported as -2.31 (active).
In the case of GGUUAUCCAGAGAGAAGGATT against Asxl2, the z-score is reported as 0.399 (inactive).
With GGAAAUCUAAAAGUCCUCCTT against Il17re the z-score was 0.2 (inactive).
With CGGCACACUAAGAAACGGATT against Odf3l1 the z-score was 0.152 (inactive).
With GGUCUAGCUCUGAAACAUCTT against Pms2 the z-score was 2.27 (active).
With GGUCCUUCAACGGAAGGGATT against Tagap the z-score was 0.196 (inactive).
With GGAAUACGGAUUGAUGGAGTT against Fli1 the z-score was 2.19 (active).
In the case of GGAGGAAACACAUCAUUUGTT against Tmem131, the z-score is reported as 1.15 (inactive).
In the case of GGAGCAAAAUUCACAGUCUTT against Bcl7a, the z-score is reported as -0.25 (inactive).
In the case of GCGUGAGCUAAUGUUCACATT against Agpat2, the z-score is reported as -0.255 (inactive).
With CCCUCUCCCUUCAAUGUGGTT against Cblif the z-score was -1.38 (inactive).
For GCCUGAGGAUCUAUAGAUATT against Prss29, the z-score was -1.36 (inactive).
For GGAUGACCUUGAAAGCAGUTT against Usp29, the z-score was -0.677 (inactive).
For GGUGGGAUGAUCAUAAGUUTT against Ppnr, the z-score was -0.0428 (inactive).
In the case of GGAGUUUGAAGACUUUUUGTT against Pstpip2, the z-score is reported as 0.24 (inactive).
For GCCUCUUAAUUUUAAGCUGTT against Gpr82, the z-score was -0.505 (inactive).
